RTF Ca sens act: cardiac RTF calcium sensitization; IANBD-labeled TnC RTF fluorescence at EC20 calcium; 0% EC20 calcium, 100% full calcium; activation, % at 7.2 µM; 340,000 tested, 0.24% active;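 active = activation above the mean over all tested compounds plus 3 SD, cut at about 30% in these data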;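 also: rise in fluorescence read as greater calcium sensitivity of cardiac thin filaments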
IDE act: activators of human insulin-degrading enzyme in cells; AID 493087; HEK cells, FAbeta-B cleavage, fluorescence polarization; 0% vehicle, 100% cell-free pure enzyme wells; 340,000 tested, 0.073% active; activation, % at 5.96 µM;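 active = activation above the mean of all tested compounds plus 3 SD, set per screening campaign, cut at about 17% in these data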
RTF Ca sens inh: cardiac RTF calcium desensitization. P19429+P45379. AID 493244. IANBD-labeled cardiac RTF, Ca2+ fluorescence. inhibition, % at 7.15 µM. 340,000 tested, 0.12% active;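 active = inhibition above the mean inhibition of all tested compounds plus 3 SD, cut at about 17% in these data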;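 also: assay run at fixed EC70 calcium of 1.6 mM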
IDE inh: inhibits human insulin-degrading enzyme in HEK cells; FAbetaB cleavage, fluorescence polarization; inhibition, % at 5.59 µM; 320,000 tested, 0.41% active; AID 434962;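 active = percent inhibition above the average of all tested compounds plus 3 SD, set per screening campaign, cut at about 16% in these data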;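 also: IDE supplied by intact live HEK cells; FP after avidin binding of uncleaved biotin substrate so inhibition keeps polarization high; 0% = DMSO wells and 100% = 60 µM reference IDE inhibitor Ii1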
The depositor's hits bear a star; i = inactive; · = not tested or not shown; + = active, no number. An excerpt weighted towards active compounds, which were near 0.71% of everything screened.

SMILES	RTF Ca sens act	IDE act	RTF Ca sens inh	IDE inh
CCN1CCN(C2=CC3=CC(=C(C#N)C#N)CCC3CC2)CC1 (configuration not stated)	+	35*	i	·
CC(=O)N1CCN(S(=O)(=O)c2cccc(C(=O)NNC(=O)c3ccc(Br)cc3)c2)CC1	44*	-3	-117	·
Cc1cc(C)n2nc3nc4c(cc3c2n1)CCCC4	31*	-5	-53	-2
COc1cccc(C(=O)Nc2cccc(-c3ccc4nncn4n3)c2)c1OC	-3	6	5	2
NC(=O)c1nccc2ccccc12	0	-2	-5	·
CCOC(=O)N1CCN(C(=O)/C=C/c2cccc([N+](=O)[O-])c2)CC1	2	6	-5	3
O=C(c1cc2ccccn2n1)N1CCN(c2cccc(C(F)(F)F)c2)CC1	3	5	-1	3
O=C(COc1cccc(Cl)c1)Nc1nc(-c2ccc(S(=O)(=O)N3CCOCC3)cc2)cs1	8	-16	-5	·
Cc1cccc(/N=C/c2sc3ccccc3c2O)n1	4	3	-21	1
CC(=O)OCCn1c2nc(=O)[nH]c(=O)c-2nc2cc(C)c(C)cc21	+	75*	i	·
CC(C)OC(=O)CN1C(=O)S/C(=C/c2ccc(N3CCCCC3)o2)C1=O	93*	-28	-55	5
CN1CC=C2C(C#N)=C(N)C(C#N)(C#N)C(CCc3ccccc3)C2C1 (configuration not stated)	35*	4	-28	4
C#CCOCCOCCOCCNc1nc(N2CCN(C(=O)CCCCCCCCCCNC(=O)Cn3cc(CCCCCN)nn3)CC2)nc(N2CCN(C(=O)CCCCCCCCCCNC(=O)[C@H]([C@@H](C)CC)n3cc(CCCCCN)nn3)CC2)n1	-1	25*	3	-2
COCCCNC(=O)CC1C[C@H](C(=O)N2CCOCC2)[C@@]2(C)c3[nH]c4ccc(OC)cc4c3CCN2C1=O (some centres not stated)	0	4	-2	·
Cc1cccc(OCC(=O)N/N=C/CC(C)c2ccccc2)c1C (configuration not stated)	3	5	-14	-1
CCCOc1ccc(N)cc1N	32*	2	-47	0
CCN1/C(=C/C=C/C=C/c2sc3ccccc3[n+]2CC)Sc2ccccc21	·	·	·	5
N#CC1=C(N)SC(N)=C(C#N)C1c1cccc(Oc2ccccc2)c1	37*	-7	-71	1
CCCCSc1nc2sc3c(c2c(=O)[nH]1)CC(C)(CC)OC3 (configuration not stated)	1	-1	-5	2
Cn1nccc1NC(=O)Nc1cccc(Cl)c1Cl	61*	4	3	2
COC(=O)CN(C)C(=O)c1ccc(OC2CCN(S(=O)(=O)N(C)C)CC2)cc1	-1	6	-10	-3
Cc1cc(C(=O)O)ccc1-c1ccc(/C=C2\SC(=O)N(CC(=O)Nc3ccc4c(c3)OCO4)C2=O)o1	46*	1	-2	·
CC1CC(C)CN(CCCNC(=O)C2CCN(c3nnc(-n4cccc4)s3)CC2)C1 (configuration not stated)	-3	1	1	-3
O=C(CC12CC3CC(CC(C3)C1)C2)NCc1ccc(F)cc1	-2	0	-3	-4
Cc1ccc(S(=O)(=O)NC(C)CCc2ccccc2)cc1C(N)=O (configuration not stated)	-5	1	-4	-2
SMILES	RTF Ca sens act	IDE act	RTF Ca sens inh	IDE inh
Cc1cc(C)c(NC(=O)CSc2nc3ncc(Br)cc3[nH]2)c(Cl)c1	5	6	-9	4
O=C1/C(=C/C=C/c2ccccc2)Oc2c1ccc(O)c2CN1CCN(CCO)CC1	43*	-6	-56	5
Cc1cc(N)c2cc(NC(=O)/C=C/c3ccccc3Cl)ccc2n1	3	28*	1	-1
N#C/C(=C/c1cccc(O)c1)C(=O)NCc1ccc(Cl)cc1	0	-4	-7	3
COCCN(Cc1ccccc1)C(=O)C1CCN(C(=O)Nc2ccccc2)CC1	0	5	-4	0
COc1ccc(S(=O)(=O)N2CCOC2CNC(=O)C(=O)NCc2ccc3c(c2)OCO3)cc1 (configuration not stated)	3	1	0	3
CCN(CC)c1ccc2cc(C(=O)NCc3ccc(F)cc3)c(=N)oc2c1	267*	-6	-82	2
CCN(c1ccccc1)S(=O)(=O)c1ccc(N2CCN(c3ccc(OC)cc3)CC2)nc1	-2	26*	0	0
COc1cccc(C2=CC(c3ccc(C)cc3)n3ncnc3N2)c1 (configuration not stated)	·	·	·	1
CC1(c2nnc(Cc3ccccc3)o2)CC(c2c(Cl)cccc2Cl)=NO1 (configuration not stated)	3	39*	-3	6
CCOc1ccc(C2C(C#N)=C(N)SC(N)=C2C#N)cc1OCC	42*	-13	-50	10
CS/C(=N\S(=O)(=O)c1ccc(N)cc1)NS(=O)(=O)c1cccs1	-3	5	-5	0
CN(C)CCCN(C(=O)CCSc1ccccc1)c1nc2cc3c(cc2s1)OCO3	-1	43*	-11	3
O=C1S/C(=C/c2ccc(N3CCOCC3)o2)C(=O)N1Cc1ccc(F)cc1	72*	-41	-51	9
CC(C)(C)NCC(=O)N/N=C/c1ccc(OCc2ccccc2)cc1	-2	-11	1	16*
CC[n+]1c(/C=C2\Sc3ccccc3N2C)ccc2cccc(C)c21	46*	-82	-105	·
Cc1nc2c(-c3ccc(Cl)cc3)cnn2c(N)c1-c1ccc(F)cc1	-11	-1	-6	2
Cn1cc(S(=O)(=O)c2ccccc2)c(=O)c2cc(Cl)ccc21	2	9	-2	-3
O=C(O)CCCN1C(=O)/C(=C/c2cn(-c3ccccc3)nc2-c2cccs2)SC1=S	31*	1	-34	·
COCCNC(=O)/C(C#N)=C/c1ccc(OC(=O)c2cccs2)c(OC)c1	13	-1	9	·
Cc1ccc2c(c1)c(/C=C/c1cc[n+](C)cc1)c(C)n2C	241*	-60	-286	·
CN(C)CCCN(C(=O)CCc1ccccc1)c1nc2ccc(Br)cc2s1	-4	29*	0	-2
CC[C@@H](C(=O)[C@@H](C)[C@@H](O)[C@H](C)CCc1ccc(C)c(O)c1C(=O)O)[C@H]1O[C@](CC)([C@H]2CC[C@](O)(CC)[C@H](C)O2)C[C@@H]1C	0	0	-5	-2
CCCC1C2CN(C(C)C)CC=C2C(C#N)=C(N)C1(C#N)C#N (configuration not stated)	52*	3	-52	-8
CCCCC[C@H](O)/C=C/[C@H]1[C@H](O)CC(=O)[C@@H]1CCCCCCC(=O)O	·	·	·	3
CN(C(=O)CSc1nnc(N)s1)C1CCCCC1	-1	0	-4	7
Cc1cccc(OCc2nn[nH]n2)c1C	165*	4	6	-1
Cc1cc(O)c(CN(C)C)c2c1C(=O)/C(=C/c1ccco1)O2	36*	-1	-35	4
